Screening data deposited in PubChem BioAssay by Broad Institute.
The sample as a whole holds a higher share of hits than the screen did.
NOMO-1 viab = STK33 inhibitor candidate reducing NOMO-1 cell viability; NOMO-1 AML viability, CellTiter-Glo luminescence, 72 h; inhibition, % (test concentration not listed); actives 7.5% (n = 37,000); in the data active = inhibition above about 80%; inconclusive = no clear call, values can overlap the other calls
STK33 inh = blocks human STK33 kinase activity | actives 0.44% (n = 27,000) | inhibition, % at 12.5 µM | AID 2322 | Q9BYT3 | ADP-Glo luminescence, MBP substrate; in the data active = inhibition above about 20%; inconclusive = no clear call, values can overlap the other calls
Target sequence (Q9BYT3 whole entry, looked up): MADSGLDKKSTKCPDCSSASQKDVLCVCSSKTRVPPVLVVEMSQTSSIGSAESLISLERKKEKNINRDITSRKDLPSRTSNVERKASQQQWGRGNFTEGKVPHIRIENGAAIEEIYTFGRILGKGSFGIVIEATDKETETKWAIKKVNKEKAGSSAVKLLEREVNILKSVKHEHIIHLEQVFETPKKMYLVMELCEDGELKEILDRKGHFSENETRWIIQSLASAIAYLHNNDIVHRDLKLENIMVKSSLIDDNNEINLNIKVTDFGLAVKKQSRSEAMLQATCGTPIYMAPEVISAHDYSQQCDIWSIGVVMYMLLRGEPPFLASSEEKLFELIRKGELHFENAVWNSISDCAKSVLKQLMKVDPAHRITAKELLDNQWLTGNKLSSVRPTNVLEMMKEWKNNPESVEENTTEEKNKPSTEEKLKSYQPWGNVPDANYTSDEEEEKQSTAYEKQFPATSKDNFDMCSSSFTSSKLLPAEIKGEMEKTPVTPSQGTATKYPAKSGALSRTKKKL
PD-1 reversal = reversal of PD-1 mediated T-cell inhibition; primary human CD4 T cells, PD-L1 beads, CellTiter-Glo 96 h; activation, % (no concentration beside the values); 29,000 tested, under 10 active; call rule not given here;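 also: 0% = median vehicle wells and 100% = positive control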
The depositor's hits bear a star; u = inconclusive; x = no result given.

SMILES	NOMO-1 viab	STK33 inh	PD-1 reversal
CCOC(=O)CN1C(=O)C2(C(C#N)=C(N)Oc3n[nH]c(C)c32)c2ccccc21 (stereo not given)	1.1	1.4	3.6
Fc1ccc(N(Cc2nc3ccccc3[nH]2)Cc2nc3ccccc3[nH]2)cc1	99.7*	1.3	x
C[C@@H]1CN([C@H](C)CO)C(=O)Cc2cc(NS(=O)(=O)c3ccccc3)ccc2O[C@H]1CN(C)Cc1ccc(Cl)c(Cl)c1	111.1*	7.8	0.2
CCOc1ccc(CCC(=O)O)cc1	4.4	x	-1.0
CC(C)c1c(O)ccc2c1CCC1C(C)(C)CCC[C@]21C (stereo not given in full)	109.0*	3.3	x
N#Cc1cc2c(nc1SCC(=O)Nc1cccc(F)c1)CCCC2	92.4*	5.2	x
C[C@H](CO)N1C[C@H](C)[C@H](CN(C)Cc2ccccc2)Oc2c(NC(=O)Nc3ccc(C(F)(F)F)cc3)cccc2C1=O	74.0	x	x
C[C@H]1CN([C@@H](C)CO)C(=O)c2cc(NC(=O)Nc3ccccc3)ccc2O[C@@H]1CN(C)C(=O)Nc1ccc(C(F)(F)F)cc1	3.7	x	0.0
C[C@@H]1CN([C@H](C)CO)C(=O)c2cccc(NC(=O)Nc3ccc4c(c3)OCO4)c2O[C@H]1CN(C)Cc1ccc(Cl)c(Cl)c1	87.1*	x	-3.6
C[C@@H]1CN([C@H](C)CO)C(=O)c2cccc(NC(=O)c3nc4ccccc4s3)c2O[C@H]1CN(C)CC1CCCCC1	116.1*	x	-3.6
O=C(CSc1nnc(-c2ccncc2)n1-c1ccccc1)Nc1ccc(Br)cc1C(F)(F)F	-6.1	2.6	0.9
O=C(NCC1CCCO1)C1CC(c2ccccc2O)=NO1 (stereo not given)	-3.0	1.1	x
Cc1cc(NC(=O)CN(c2ccc(Cl)cc2)S(C)(=O)=O)ccc1Br	23.5	-4.5	x
CCC(Oc1cccc(NC(=O)c2cccc(OC)c2)c1)C(=O)c1ccccc1 (stereo not given)	-12.9	u	-0.4
Cc1ccc(S(=O)(=O)Nc2ccc3c(c2)C(=O)N([C@H](C)CO)C[C@H](C)[C@H](CN(C)S(=O)(=O)c2ccc(Cl)cc2)OCCCC[C@@H](C)O3)cc1	111.2*	3.3	-9.9
C[C@@H]1CN([C@@H](C)CO)C(=O)Cc2cc(NC(=O)CCCCCC(=O)Nc3ccccc3N)ccc2O[C@@H]1CN(C)CC1CCCCC1	135.8*	x	0.6
Cc1ccc(S(=O)(=O)N(C)CC(=O)Nc2c(F)cccc2F)cc1	-3.9	1.5	0.9
CC[C@]1(O)C[C@H]2CN(CCc3c([nH]c4ccccc34)[C@@](C(=O)OC)(c3cc4c(cc3OC)N(C=O)[C@H]3[C@@](O)(C(=O)OC)[C@H](OC(C)=O)[C@@]5(CC)C=CCN6CC[C@]43[C@@H]65)C2)C1	94.2*	-0.3	-5.7
C[C@@H]1CN([C@H](C)CO)C(=O)Cc2cc(NS(=O)(=O)c3ccc(F)cc3)ccc2O[C@@H]1CN(C)Cc1ccc(C(F)(F)F)cc1	111.0*	8.5	-6.1
CC(=O)Oc1ccc(-c2coc3cc(OC(C)=O)cc(OC(C)=O)c3c2=O)cc1	28.7	-0.5	0.2
C[C@@H]1CN([C@H](C)CO)C(=O)Cc2cc(NC(=O)CCCCCC(=O)Nc3ccccc3N)ccc2O[C@H]1CN(C)Cc1ccc(Cl)c(Cl)c1	108.1*	x	-1.1
COc1ccc(OCC(=O)Nc2c(C(=O)c3ccc(C)c(F)c3)oc3ccccc23)cc1	-10.3	-1.8	0.0
CC(Oc1ccc(Cl)cc1Cl)C(=O)Nc1cc(-c2nc3ccccc3o2)ccc1Cl (stereo not given)	34.9	3.1	1.7
Cc1nnc(SCc2nnnn2-c2ccccc2)[nH]c1=O	15.3	2.8	x
c1ccc2[nH]c(CCc3nc4ccccc4[nH]3)nc2c1	x	1.3	x
SMILES	NOMO-1 viab	STK33 inh	PD-1 reversal
Cc1ccc(-n2c(SCC(=O)c3ccc(Cl)cc3)nnc2-c2ccco2)cc1	25.9	-2.3	-2.1
Cc1ccc(S(=O)(=O)Nc2ccc3c(c2)CC(=O)N([C@H](C)CO)C[C@H](C)[C@H](CN(C)Cc2ccc(Oc4ccccc4)cc2)O3)cc1	110.5*	8.3	2.9
C=C(C)CC1C(=O)NN=C1C (stereo not given)	-5.3	x	0.0
CC1(C)CC(N=Cc2ccco2)CC(C)(C)N1	-13.7	x	0.8
CC(C)NS(=O)(=O)c1ccc(OCC(N)=O)cc1	14.1	0.0	0.7
CN1C(=O)C(O)(CC(=O)c2ccco2)c2cc(Cl)ccc21 (stereo not given)	133.0*	-2.5	0.8
COc1ccc(OC(C)C(=O)Nc2ccccc2C#N)cc1 (stereo not given)	-30.8	2.5	x
COc1ccccc1CC(=O)Nc1ccc(-c2noc(-c3ccccc3C)n2)cc1	-5.1	-1.1	1.9
CC(NS(=O)(=O)c1ccccc1)C(=O)Nc1cc(Cl)ccc1Oc1ccccc1 (stereo not given)	40.1	9.8	-2.2
C[C@@H]1CN([C@H](C)CO)C(=O)c2cccc(NC(=O)c3cnccn3)c2O[C@H]1CN(C)Cc1ccc(Oc2ccccc2)cc1	25.6	x	-1.7
CC1=CC(c2ccoc2)c2c(oc(N)c(C#N)c2=O)S1 (stereo not given)	26.2	x	-0.5
CC(CC(C)O[C@@H]1O[C@H](CO)[C@@H](O)[C@H](O)[C@H]1O)OC(=O)/C=C/c1ccc(O)cc1 (stereo not given in full)	9.7	2.6	1.7
CC(Oc1ccc(C(C)(C)C)cc1)c1nc(-c2cccnc2)no1 (stereo not given)	81.3*	-0.5	-6.1
O=S(=O)(c1ccc(Cl)c(Cl)c1)N1CCN(Cc2ccc(OCCO)cc2)CC1	x	-2.7	x
C[C@@H]1CN([C@@H](C)CO)C(=O)Cc2cc(NC(=O)Nc3cccc4ccccc34)ccc2O[C@@H]1CN(C)Cc1ccc2c(c1)OCO2	96.6*	2.2	-0.9
COc1ccccc1-n1nnnc1SCC(=O)Nc1ccccc1C	-6.3	-5.9	-1.4
C[C@@H]1CN([C@@H](C)CO)C(=O)c2cccc(NC(=O)Nc3ccc(F)cc3)c2O[C@@H]1CN(C)S(=O)(=O)c1ccc(F)cc1	84.9*	x	x
O=C(Nc1cc2c(ccc3ccccc32)oc1=O)c1ccccc1	14.8	x	-0.3
C[C@@H]1CN([C@H](C)CO)C(=O)Cc2cc(NC(=O)Nc3ccc(F)cc3)ccc2O[C@@H]1CN(C)S(=O)(=O)c1cn(C)cn1	20.0	1.0	x
C[C@@H]1CN([C@H](C)CO)C(=O)c2cccc(NC(=O)Nc3ccc(F)cc3)c2O[C@H]1CN(C)Cc1ccc(C(=O)O)cc1	-0.9	x	1.6
COc1ccc(S(=O)(=O)Nc2ccc3c(c2)CC(=O)N([C@@H](C)CO)C[C@@H](C)[C@@H](CN(C)CC2CCCCC2)O3)cc1	100.6*	2.1	-0.1
CCC(=O)c1ccc2c(c1)N(CC(C)N(C)C)c1ccccc1S2 (stereo not given)	84.5*	-0.8	x
C[C@@H]1CN([C@@H](C)CO)C(=O)c2cc(NS(=O)(=O)c3ccc(Cl)cc3)ccc2O[C@H]1CN(C)Cc1ccc(-c2ccccc2)cc1	106.3*	x	-0.1
CNC(=O)c1ccccc1S(=O)c1cccc2cccc(C(=O)O)c12 (stereo not given)	4.6	x	1.0
CS(=O)(=O)N(CC(=O)Nc1ccc(Br)c(Cl)c1)c1ccc(F)cc1	63.6	0.4	-5.9
COc1ccc2[nH]c(=O)c(CN(C)S(=O)(=O)c3ccc(C)cc3)cc2c1	-12.0	-2.1	-0.9
C[C@@H]1CN([C@H](C)CO)C(=O)c2cccc(NC(=O)Nc3ccccc3)c2O[C@H]1CN(C)C(=O)Nc1ccc(C(F)(F)F)cc1	24.6	x	0.1
Cc1cc(Cl)ccc1OCC(O)CN1CCC(CN2C(=O)c3cccc4cccc(c34)C2=O)CC1 (stereo not given)	119.2*	-1.6	x
